Test results from PubChem BioAssay (NCI).
The panel holds about 79,000 compounds, 15% with a hit somewhere; the sample as a whole holds those more often. Calls of active or inactive are those of the source. Cut-off read from the data, not from the text of the source: active = growth inhibition above about 70%; inactive = the rest.

Assays:
[1] = NCI Yeast Anticancer Drug Screen. Data for the rad52 strain (AID 147);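 note: 0% = growth of vehicle-treated control cultures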; conditions: S. cerevisiae rad52 mutant growth inhibition, stronger effect = higher value
Outline: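 Inhibition of yeast growth, referenced to vehicle controls, was the measured output for a strain with defective DNA damage repair.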

[2] = NCI Yeast Anticancer Drug Screen. Data for the wt1 strain (AID 149);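 note: 0% = growth of vehicle-treated wt1 cultures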; conditions: S. cerevisiae wt1 strain (SPY 50644) growth inhibition, stronger effect = higher value
Outline: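 The wt1 strain was treated with compounds, and growth was compared with vehicle-treated cultures to give inhibition.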

[3] = NCI Yeast Anticancer Drug Screen. Data for the rad50EPP+ strain (AID 151);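 note: 0% = growth of vehicle-treated control cultures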; conditions: S. cerevisiae rad50 mutant strain, stronger effect = higher value
Outline: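 Genetically defined yeast (rad50EPP+, DNA damage repair alteration) is grown with compound, and inhibition of growth is expressed relative to vehicle-treated controls.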

[4] = NCI Yeast Anticancer Drug Screen. Data for the mgt1 strain (AID 153); conditions: S. cerevisiae mgt1 mutant growth inhibition, stronger effect = higher value
Outline: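 In the mgt1 strain, test compounds were added and growth inhibition was determined relative to vehicle-treated controls.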

[5] = NCI Yeast Anticancer Drug Screen. Data for the rad50 strain (AID 155);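 note: 0% = growth of vehicle-only cultures of the same strain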; conditions: S. cerevisiae rad50 strain growth inhibition, stronger effect = higher value
Outline: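 Cells are treated with compound, grown, and their growth is then scored against vehicle-only cultures of the same repair-deficient yeast strain.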

[6] = NCI Yeast Anticancer Drug Screen. Data for the mec2-1 strain (AID 157); conditions: S. cerevisiae mec2-1 strain, stronger effect = higher value
Outline: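 Each compound was tested on mec2-1 yeast, a strain altered in DNA damage repair or cell cycle control. Growth inhibition is reported relative to vehicle.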

[7] = NCI Yeast Anticancer Drug Screen. Data for the rad14 strain (AID 159);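 note: 0% = growth of vehicle-treated control cultures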; conditions: S. cerevisiae rad14 strain growth inhibition, stronger effect = higher value
Outline: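 Readout: yeast growth inhibition, referenced to vehicle-only cultures. Strain bears a defined alteration in DNA damage repair.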

[8] = NCI Yeast Anticancer Drug Screen. Data for the sgs1 mgt1 strain (AID 161);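 note: 0% = growth of cultures given vehicle only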; conditions: S. cerevisiae sgs1 mgt1 strain, stronger effect = higher value
Outline: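 Test agents were incubated with a DNA-repair-mutant yeast strain. Growth was then read and compared against vehicle-treated controls.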

[9] = NCI Yeast Anticancer Drug Screen. Data for the CLN2oe strain (AID 163);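 note: 0% = growth of vehicle-only control cultures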; conditions: S. cerevisiae CLN2oe strain, stronger effect = higher value
Outline: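 First, the altered yeast strain was treated with each compound; second, its growth was measured; finally, inhibition was derived by comparison with vehicle controls.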

[10] = NCI Yeast Anticancer Drug Screen. Data for the cln2 rad14 strain (AID 165);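 note: 0% = growth equal to vehicle treated cultures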; conditions: S. cerevisiae cln2 rad14 strain, stronger effect = higher value
Outline: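 Test compounds were added to cln2 rad14 yeast cultures; inhibition of growth was then determined by comparison with vehicle treatment.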

[11] = NCI Yeast Anticancer Drug Screen. Data for the bub3 strain (AID 167); conditions: S. cerevisiae bub3 mutant strain, stronger effect = higher value
Outline: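 Part of a panel of yeast mutants defective in DNA damage repair or cell cycle regulation. Each strain is grown with compound, and inhibition is calculated relative to solvent-treated cultures.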

[12] = NCI Yeast Anticancer Drug Screen. Data for the wt2 strain (AID 169);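 note: 0% = growth of vehicle-treated yeast cultures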; conditions: S. cerevisiae wt2 strain growth inhibition, stronger effect = higher value
Outline: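 The panel's yeast strains carry defined changes in DNA repair or cell cycle genes. Each strain is grown with compound, and growth loss is scored relative to vehicle.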

[13] = NCI Yeast Anticancer Drug Screen. Data for the mlh1 strain (AID 171);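 note: 0% = growth of vehicle-treated control cultures of the same strain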; conditions: S. cerevisiae mlh1 strain growth inhibition, stronger effect = higher value
Outline: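 Inhibition values reflect reduced yeast growth in the presence of compound, referenced to vehicle controls, using a strain chosen for its alteration in DNA repair or cell cycle control.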

[14] = NCI Yeast Anticancer Drug Screen. Data for the sgs1 strain (AID 173);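 note: 0% = growth of vehicle-only control cultures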; conditions: S. cerevisiae sgs1 mutant, stronger effect = higher value
Outline: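 Vehicle-treated cultures served as reference for growth inhibition of a yeast strain altered in DNA damage repair or cell cycle control after compound exposure.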

[15] = NCI Yeast Anticancer Drug Screen. Data for the mlh1 rad18 strain (AID 175); conditions: S. cerevisiae mlh1 rad18 strain growth inhibition, stronger effect = higher value
Outline: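 Inhibition values reflect reduced growth of mutant yeast versus vehicle-treated controls following compound exposure; the mutations affect DNA damage repair.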

[16] = NCI Yeast Anticancer Drug Screen. Data for the rad18 strain (AID 177); conditions: S. cerevisiae rad18 mutant growth inhibition, stronger effect = higher value
Outline: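 Steps: expose repair-mutant yeast to compound; measure growth; express as inhibition relative to vehicle control.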

[17] = at 5.0 µM (retest, dose inferred, filed as 0.5)
[18] = at 50.0 µM (retest, dose inferred, filed as 5.0)

Measured: growth inhibition

O=C1C2CC[C@@H]3C(=O)C(Cl)(Cl)[C@@H]3CCC2C1(Cl)Cl (stereo partly drawn)
active: [1]; at 100.0 µM 76% | [5]; [18] 70% | [5]; at 50.0 µM 83.3% | [6]; at 50.0 µM 81.9% | [8]; at 50.0 µM 84.6% | [10]; at 50.0 µM 78.8% | [11]; at 50.0 µM 70.8% | [15]; [18] 88% | [15]; at 50.0 µM 79.2% | [16]; at 3.7 µM 85% | [16]; at 11.0 µM 94% | [16]; at 33.0 µM 95% | [16]; at 100.0 µM 96%
inactive: [1]; at 1.2 µM 12% | [1]; at 3.7 µM 25% | [1]; at 11.0 µM 46% | [1]; at 33.0 µM 69% | [2]; at 1.2 µM 0% | [2]; at 3.7 µM 1% | [2]; at 11.0 µM 2% | [2]; at 33.0 µM 9% | [2]; at 100.0 µM 12% | [3]; at 1.2 µM 8% | [3]; at 3.7 µM 15% | [3]; at 11.0 µM 37% | [3]; at 33.0 µM 56% | [3]; at 100.0 µM 50% | [4]; at 1.2 µM -2% | [4]; at 3.7 µM -1% | [4]; at 11.0 µM 8% | [4]; at 33.0 µM -2% | [4]; at 100.0 µM 4% | [5]; at 1.2 µM 5% | [5]; at 3.7 µM 12% | [5]; [17] 19% | [5]; at 11.0 µM -2% | [5]; at 33.0 µM 33% | [5]; at 100.0 µM 37% | [6]; at 1.2 µM 2% | [6]; at 3.7 µM 6% | [6]; [17] -2% | [6]; at 11.0 µM 11% | [6]; at 33.0 µM 21% | [6]; [18] 49% | [6]; at 100.0 µM 24% | [7]; at 1.2 µM 0% | [7]; at 3.7 µM 3% | [7]; at 11.0 µM 6% | [7]; at 33.0 µM 13% | [7]; at 100.0 µM 22% | [8]; [17] 18% | [8]; [18] 67% | [9]; at 1.2 µM 3% | [9]; at 3.7 µM 0% | [9]; at 11.0 µM 5% | [9]; at 33.0 µM 10% | [9]; at 100.0 µM 20% | [10]; [17] 2% | [10]; [18] 22% | [11]; at 1.2 µM 1% | [11]; at 3.7 µM 2% | [11]; [17] -30% | [11]; at 11.0 µM 12% | [11]; at 33.0 µM 10% | [11]; [18] 10% | [11]; at 100.0 µM 11% | [12]; at 1.2 µM 1% | [12]; at 3.7 µM 3% | [12]; at 11.0 µM 7% | [12]; at 33.0 µM 10% | [12]; at 100.0 µM 14% | [13]; at 1.2 µM 1% | [13]; at 3.7 µM 1% | [13]; at 11.0 µM 4% | [13]; at 33.0 µM 10% | [13]; at 100.0 µM 9% | [14]; at 1.2 µM -21% | [14]; at 3.7 µM 20% | [14]; at 11.0 µM 33% | [14]; at 33.0 µM 51% | [14]; at 100.0 µM 53% | [15]; [17] 31% | [16]; at 1.2 µM 59%
